The list is not random: actives were taken first. Their share in the collection is about 1.6%.
KCNQ2 pot: potentiators of rat KCNQ2 potassium channel; O88943; CHO-K1 KCNQ2, FluxOR thallium flux fluorescence; hits give high values; B-score at 10 µM; 310,000 tested, 0.54% active;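 active means fluorescence ratio B-score at least 3 SD of library B-scores, with initial fluorescence B-score within 3 of them, cut at about 5.3 in these data; same plate scores as AID 2156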;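 further: B-score of peak minus minimum over baseline fluorescence ratio after K+ and Tl+ stimulus; positive B-score means potentiation of KCNQ2 with more thallium influx and brighter signal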
KCNQ2 inh: inhibitors of rat KCNQ2 potassium channel; 310,000 tested, 1.1% active; CHO-K1 KCNQ2, FluxOR thallium flux, 20 min; hits give low values; B-score at 10 µM; O88943; AID 2156;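 active means fluorescence ratio B-score at most minus 3 library SDs, with starting brightness B-score within 2 library SDs, cut at about -5.5 in these data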
Hits are given with their value; . = inactive; / = not tested or not shown.

SMILES | KCNQ2 pot | KCNQ2 inh
O=C(COC(=O)CC(c1ccccc1)c1ccccc1)NCc1ccc(Cl)cc1 | / | .
CC(=O)NC(CC(=O)NC1CCCCCC1)c1ccccc1 (configuration not stated) | . | .
COc1ccc(CN2CCc3ccccc3C2)cc1Br | . | .
CCC(C(=O)N1CCC(C(N)=O)CC1)n1nc(C)n2c(cc3occc32)c1=O (configuration not stated) | / | .
Cc1cc(Oc2ccc(C)c(Cl)c2)nc(SCC(=O)c2ccccc2)n1 | 6.98 | .
CC1CC(C)CN(C(=O)C2CCCN(S(=O)(=O)c3cnc[nH]3)C2)C1 (configuration not stated) | / | .
CCCc1cc(=O)oc2cc(OC(C)C(=O)NC3CC(C)(C)NC(C)(C)C3)ccc12 (configuration not stated) | . | .
CC1CCN(C(=O)c2cc(Cl)ccc2NC(=O)c2ccco2)CC1 | . | .
Cc1nn(C)c(Oc2cccc(Cl)c2)c1C#N | / | .
CSc1ncc(S(=O)(=O)c2ccccc2)c(=O)[nH]1 | / | .
CCOc1cc(/C=C2/C(=O)ON=C2C)cc(Br)c1O | . | .
Cc1ccccc1CC1(CO)CCCN(C(=O)c2cc(Cl)ccc2F)C1 (configuration not stated) | . | .
COCCN(C(=O)COC(=O)c1cc(C)oc1C)c1c(N)n(Cc2ccccc2)c(=O)[nH]c1=O | / | .
Cc1cccc(-c2noc(CN(C(=O)/C=C/c3ccccc3Cl)C(C)C)n2)c1 | / | .
CCC(C)c1ccc(S(=O)(=O)N2CCN(c3ccccn3)CC2)cc1 (configuration not stated) | / | .
CCCCc1nnc2c(N(C)S(=O)(=O)c3ccccc3)nc3ccccc3n12 | / | .
COc1cccc(CC(=O)OCC(=O)NC(Cc2ccccc2)C(C)=O)c1 (configuration not stated) | . | .
COc1ccc(/C=N/NC(=O)c2ccc[nH]2)cc1 | . | -6.08
Cc1ccc(-c2nc3cnccn3c2Nc2ccc3c(c2)OCO3)cc1 | / | .
Cc1nc(SCc2ccc(Cl)cc2)ncc1C(=O)O | . | .
Cc1nc2c(c(=O)n1CCC(C)C)c1nc3ccccc3nc1n2Cc1ccc2c(c1)OCO2 | . | -6.3
O=C(CC1SC(=Nc2ccccc2)N(CCc2c[nH]c3ccccc23)C1=O)Nc1ccccc1F (configuration not stated) | . | -6.69
CCOCCCn1c(C)nc2c(c1=O)c1nc3ccccc3nc1n2CCC1=CCCCC1 | . | -5.8
COc1ccc(NC(=O)CN(C)C(=O)c2cc(-c3ccccc3)nc3ccccc23)cc1 | / | .
Cc1cc2nc3c(=O)[nH]c(=S)[nH]c3nc2cc1NC(=O)C(F)(F)F | / | .
SMILES | KCNQ2 pot | KCNQ2 inh
Nc1nonc1C(=O)NCCNC(=O)c1cccc(Cl)c1 | . | .
Fc1ccc(CSc2nnc(-c3ccncc3)o2)cc1 | . | .
CCCCSCCCNC(=O)Nc1ccc(CC)cc1 | 5.6 | .
CN(C)c1ccc(C(=O)Nc2nc3c(s2)CCCC3)cc1 | / | .
Cc1cccc(N(C(=O)c2ccc(CN3CCOCC3)o2)C(C(=O)NC(C)(C)C)c2ccc(F)cc2)c1 (configuration not stated) | / | .
CC(=O)Nc1c2c(nn1-c1ccccc1)CSC2 | . | .
CCC1Oc2ccc(C)cc2N(Cc2cccc(C)c2)C1=O (configuration not stated) | . | -5.9
Cc1cc2ccccc2n1CCNC(=O)Cc1ccccc1 | / | .
Cc1cc(C)nc(SC2c3cccc4cccc(c34)C2NS(=O)(=O)c2ccccc2)n1 (configuration not stated) | . | -5.74
O=C1c2cccc3c([N+](=O)[O-])ccc(c23)C(=O)N1c1ccccn1 | / | .
COc1ccccc1C(C)NCC(=O)Nc1c(F)cccc1F (configuration not stated) | . | .
COC(=O)[C@@H](NC(=O)N1CCC(Cc2ccccc2)CC1)C(C)C | . | .
COc1cc(CNC(=O)c2cccc(COc3ccc(Cl)cc3)c2)cc(OC)c1 | . | -5.9
COc1ccc(S(=O)(=O)Nc2cc(Cl)ccc2OC)cc1 | / | .
CC(c1ccco1)N(C(=O)C12CC3(C)CC(C)(CC(C)(C3)C1)C2)c1ccccn1 (configuration not stated) | . | -6.3
O=C(COC(=O)c1ccccc1C(=O)c1ccc(Cl)cc1)NCCc1ccccc1 | / | .
COc1ccc(CCNC(=O)C2CC2)cc1OC | / | .
Cc1ccc(C(=O)N/N=c2\sc3ccccc3n2C)cc1 | 12.5 | .
O=C(/C=C/c1cccc(Br)c1)N1CCN(c2ccccn2)CC1 | . | -7.6
c1ccc(C(c2nnnn2Cc2ccco2)N2CCN(c3nc4ccccc4s3)CC2)cc1 (configuration not stated) | / | .
CCOC(=O)c1ccccc1NC(=O)CSc1nnc(COc2ccccc2)n1CC | . | -6.4
CC(Sc1nnc(-c2ccc(Cl)cc2)n1N)C(=O)NCC1CCCO1 (configuration not stated) | / | .
Cc1ccc(NC(=O)c2ccc(OC(=O)c3ccco3)cc2)cc1 | / | .
O=C(NCc1ccc(Cl)cc1Cl)C1CC(=O)N(Cc2ccccc2)C1 (configuration not stated) | . | .
COC(=O)c1nn(C23CC4CC(CC(C4)C2)C3)c2c1C(=O)N(c1ccc(Br)cc1)C2=O | . | -6.45
SMILES | KCNQ2 pot | KCNQ2 inh
O=C(NCc1ccccc1)c1ccc(S(=O)(=O)NCc2ccco2)cc1 | / | .
COc1cc(OC)cc(-c2cc3nc4c(c(N5CCN(c6ncccn6)CC5)n3n2)CCCC4)c1 | . | -6.2
O=C(NCCS(=O)(=O)N1CCN(c2ccc(F)cc2)CC1)c1ccco1 | . | .
O=C(NC(=S)N1CCc2ccccc21)c1ccccc1Br | 14 | .
CCCCC(O)(c1ccc(OC)cc1)C(CN1CCOCC1)c1ccccc1 (configuration not stated) | . | .
CCOc1ccc(OCCC(=O)OCC(=O)Nc2ccc3c(c2)OCCO3)cc1 | / | .
CCOc1cc(C2NC(=O)NC2=O)ccc1O (configuration not stated) | . | .
CN(C)CCCNS(=O)(=O)c1ccc(N2CCC(c3ccc(Cl)cc3)=N2)cc1 | . | -5.9
CC1=NOC(=O)/C1=C\c1ccc(-c2ccc(Br)cc2C(=O)O)o1 | . | .
CCc1nn(C(CC)C(=O)NCc2cccc(OC)c2OC)c(=O)c2cc3occc3n12 (configuration not stated) | / | .
CC(C)(C)n1nnnc1C(c1cccnc1)N(Cc1ccccc1)Cc1cccs1 (configuration not stated) | / | .
COC(=O)c1ccc(OC)c(CSc2nnc(COc3cccc(C)c3)o2)c1 | . | -6.1
Cc1cccc(NCC(=O)N/N=C/c2ccc(Br)cc2)c1 | . | .
S=C(NCCCN1CCOCC1)N(Cc1ccccc1)Cc1ccccc1 | . | .
N#C/C(=C/c1ccc(N2CCCCCC2)o1)c1cccc(F)c1 | / | .
COc1ccc(NCc2nnc(SCC(=O)c3ccc(OC)cc3)o2)cc1 | . | .
COc1ccc2oc(C(=O)N(Cc3ccco3)Cc3cccs3)c(C)c2c1 | . | -5.8
CC(C)(C)n1nnnc1C(c1ccc(Cl)cc1)N(Cc1cccnc1)Cc1ccco1 (configuration not stated) | . | -6.2
COc1ccc(NC(=O)NNC(=O)COc2ccc([N+](=O)[O-])c(C)c2)cc1OC | / | .
Nc1ccccc1C(=O)N1CCc2ccccc21 | . | .

High-throughput results (PubChem)
